# Source: PubChem BioAssay (EPA / NIEHS)
# Records with an inconclusive call do not appear. Active and inactive are the calls of the source. How the source made its calls: active means hit-call score of the fitted dose curve at least 0.9, where 1 is the maximum; inconclusive means response in the unintended direction; inactive means score below 0.9.
# Columns and labels:
# [1] = target: human Muscarinic, M4 Receptor, CHRM4 (gene 1132) (UniProt P08173); experiment: NVS_GPCR_hM4: NovaScreen (NVS) G Protein-Coupled Receptor Assay for human Muscarinic, M4 Receptor (AID 2283274)
# Chain of human Muscarinic, M4 Receptor, CHRM4 (gene 1132) (P08173 whole entry, looked up): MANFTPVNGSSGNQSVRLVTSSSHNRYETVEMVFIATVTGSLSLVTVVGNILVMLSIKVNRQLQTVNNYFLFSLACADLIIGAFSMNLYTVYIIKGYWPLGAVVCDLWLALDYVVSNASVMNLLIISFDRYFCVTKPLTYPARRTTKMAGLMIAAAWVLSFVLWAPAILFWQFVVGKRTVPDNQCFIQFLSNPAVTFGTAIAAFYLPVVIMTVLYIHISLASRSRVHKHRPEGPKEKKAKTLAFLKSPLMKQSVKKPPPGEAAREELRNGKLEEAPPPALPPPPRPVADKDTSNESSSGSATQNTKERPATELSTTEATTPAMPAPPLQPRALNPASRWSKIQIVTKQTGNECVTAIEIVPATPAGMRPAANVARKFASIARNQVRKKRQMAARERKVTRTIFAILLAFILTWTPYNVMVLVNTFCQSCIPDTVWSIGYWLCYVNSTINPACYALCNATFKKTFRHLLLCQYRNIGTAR
# Method in brief: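 Cell-free radioligand displacement using CHO-derived human M4 receptor protein, 1 h after dosing; bound radioactivity by filtration and scintillation counting. Primary screen single 25 uM duplicate, actives followed in concentration series.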
# [2] = target: Muscarinic acetylcholine receptor M5 (Homo sapiens) (UniProt P08912); experiment: NVS_GPCR_hM5: NovaScreen (NVS) G Protein-Coupled Receptor Assay for human Muscarinic, M5 Receptor (AID 2283275)
# Chain of Muscarinic acetylcholine receptor M5 (Homo sapiens) (P08912 whole entry, looked up): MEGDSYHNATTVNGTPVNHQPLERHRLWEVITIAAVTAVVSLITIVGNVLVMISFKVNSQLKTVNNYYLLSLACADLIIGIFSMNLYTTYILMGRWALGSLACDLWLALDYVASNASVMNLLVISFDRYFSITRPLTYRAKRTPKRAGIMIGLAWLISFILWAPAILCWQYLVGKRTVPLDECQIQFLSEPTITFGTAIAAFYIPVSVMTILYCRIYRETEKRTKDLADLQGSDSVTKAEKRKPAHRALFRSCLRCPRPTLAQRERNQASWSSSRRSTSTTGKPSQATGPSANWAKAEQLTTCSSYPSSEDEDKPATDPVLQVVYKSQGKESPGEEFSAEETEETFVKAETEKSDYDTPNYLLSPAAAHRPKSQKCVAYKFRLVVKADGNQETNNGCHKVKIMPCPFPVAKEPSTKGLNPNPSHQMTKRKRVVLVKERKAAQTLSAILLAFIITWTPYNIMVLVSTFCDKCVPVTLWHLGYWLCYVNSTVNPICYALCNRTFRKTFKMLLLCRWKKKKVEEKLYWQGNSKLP
# Description: NVS_GPCR_hM5 is a biochemical, single-readout assay that uses extracted gene-proteins from CHO in a cell-free assay. Measurements were taken 1 hour after chemical dosing in a 96-well plate.NVS_GPCR_hM5 is one of one assay component(s) measured or calculated from the NVS_GPCR_hM5 assay. It is designed to make measurements of radioligand binding, a form of binding reporter, as detected with scintillation counting signals by Filter-based radiodetection technology.Data from the assay component NVS_GPCR_hM5 was analyzed into 1 assay endpoint. This assay endpoint, NVS_GPCR_hM5, was analyzed in the positive analysis fitting direction relative to DMSO as the negative control and baseline of activity. Using a type of binding reporter, loss-of-signal activity can be used to understand changes in the binding as they relate to the gene CHRM5. Furthermore, this assay endpoint can be referred to as a primary readout, because the performed assay has only produced 1 assay endpoint. To generalize the intended target to other relatable targets, this assay endpoint is annotated to the gpcr intended target family, where the subfamily is rhodopsin-like receptor.
# Binding assays used specific radioligands (tritiated, iodinated) with non-radioactive competitive displacement ligands in agonist or antagonist protocols (as indicated) and various reference compounds and inhibitors to titrate specific binding to receptors and transporters. Most enzyme assays (CYPs, kinases, phosphatases, proteases, HDACs) used recombinant protein and specific substrates (fluorescence mostly, some colorimetric and radioactive) and inhibitors, followed by a biochemical separation of substrate and product. All assays for the biochemical HTS were initially run in duplicate at a single concentration (10 uM for CYP450 assays and 25 uM for all others). Assay-chemical combinations meeting a pre-defined threshold (e.g., 30% inhibition and other criteria defined below) were then run in singleton concentration-response format with maximum concentration of 20 uM for CYPs and 50 uM for all others. Each assay was run with positive and negative controls, and concurrent controls on every plate. The follow-up (secondary) screen tested active chemical-pairs in concentration series, as well as a few additional assays not tested in the primary screen, some selected negative inactives, and several cases re-run in the concentration series for confirmatory purposes.
# [3] = target: D(1A) dopamine receptor (Homo sapiens) (UniProt P21728); experiment: NVS_GPCR_hDRD1: NovaScreen (NVS) G Protein-Coupled Receptor Assay for human Dopamine Receptor D1 (DRD1) (AID 2283269)
# Chain of D(1A) dopamine receptor (Homo sapiens) (P21728 whole entry, looked up): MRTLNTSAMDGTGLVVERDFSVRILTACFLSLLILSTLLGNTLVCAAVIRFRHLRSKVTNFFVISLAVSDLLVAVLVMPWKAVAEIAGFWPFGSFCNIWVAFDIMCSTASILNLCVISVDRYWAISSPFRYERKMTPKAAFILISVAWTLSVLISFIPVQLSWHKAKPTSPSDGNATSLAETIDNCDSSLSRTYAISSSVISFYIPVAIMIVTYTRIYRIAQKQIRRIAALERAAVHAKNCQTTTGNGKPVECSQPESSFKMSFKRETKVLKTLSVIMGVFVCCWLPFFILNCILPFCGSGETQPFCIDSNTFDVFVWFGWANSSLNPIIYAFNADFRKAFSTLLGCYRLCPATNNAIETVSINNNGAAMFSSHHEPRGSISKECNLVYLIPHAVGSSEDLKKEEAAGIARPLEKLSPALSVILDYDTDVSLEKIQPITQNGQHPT
# Method in brief: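 Cell-free radioligand binding to human DRD1 from HEK293 membranes, read 1 h after dosing by filter-based scintillation counting. Loss of signal versus DMSO baseline marks displacement. Primary screen at 25 uM single concentration in duplicate; actives followed up in concentration series.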
# [4] = target: Muscarinic acetylcholine receptor M3 (Homo sapiens) (UniProt P20309); experiment: NVS_GPCR_hM3: NovaScreen (NVS) G Protein-Coupled Receptor Assay for human Muscarinic, M3 Receptor (AID 2283272)
# Chain of Muscarinic acetylcholine receptor M3 (Homo sapiens) (P20309 whole entry, looked up): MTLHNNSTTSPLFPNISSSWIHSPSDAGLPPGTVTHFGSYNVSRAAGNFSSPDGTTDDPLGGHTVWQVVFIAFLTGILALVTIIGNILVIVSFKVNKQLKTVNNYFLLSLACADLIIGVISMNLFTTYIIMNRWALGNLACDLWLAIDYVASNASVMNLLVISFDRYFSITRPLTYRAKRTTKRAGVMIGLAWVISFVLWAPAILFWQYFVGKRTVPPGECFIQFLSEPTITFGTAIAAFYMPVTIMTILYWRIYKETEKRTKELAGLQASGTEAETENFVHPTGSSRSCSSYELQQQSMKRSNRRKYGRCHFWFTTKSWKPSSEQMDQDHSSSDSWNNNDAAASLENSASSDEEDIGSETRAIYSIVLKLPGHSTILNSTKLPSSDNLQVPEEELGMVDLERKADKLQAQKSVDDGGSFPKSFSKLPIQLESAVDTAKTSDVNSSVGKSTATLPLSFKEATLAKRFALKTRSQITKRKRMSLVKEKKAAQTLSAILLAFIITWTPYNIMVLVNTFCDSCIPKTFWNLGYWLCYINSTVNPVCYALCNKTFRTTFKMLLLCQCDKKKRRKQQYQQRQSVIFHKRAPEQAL
# Method in brief: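 Radioligand displacement binding on human M3 receptor in CHO-derived membranes, 1 h incubation, filter-based scintillation counting. Primary screen in duplicate at 25 uM; actives followed up in concentration series; loss of signal versus DMSO.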
# [5] = target: human Neurokinin, NK2 Receptor, TACR2 (gene 6865) (UniProt P21452); experiment: NVS_GPCR_hNK2: NovaScreen (NVS) G Protein-Coupled Receptor Assay for human Neurokinin, NK2 Receptor (AID 2283278);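 further: actives reduce bound radioligand signal relative to DMSO baseline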
# Chain of human Neurokinin, NK2 Receptor, TACR2 (gene 6865) (P21452 whole entry, looked up): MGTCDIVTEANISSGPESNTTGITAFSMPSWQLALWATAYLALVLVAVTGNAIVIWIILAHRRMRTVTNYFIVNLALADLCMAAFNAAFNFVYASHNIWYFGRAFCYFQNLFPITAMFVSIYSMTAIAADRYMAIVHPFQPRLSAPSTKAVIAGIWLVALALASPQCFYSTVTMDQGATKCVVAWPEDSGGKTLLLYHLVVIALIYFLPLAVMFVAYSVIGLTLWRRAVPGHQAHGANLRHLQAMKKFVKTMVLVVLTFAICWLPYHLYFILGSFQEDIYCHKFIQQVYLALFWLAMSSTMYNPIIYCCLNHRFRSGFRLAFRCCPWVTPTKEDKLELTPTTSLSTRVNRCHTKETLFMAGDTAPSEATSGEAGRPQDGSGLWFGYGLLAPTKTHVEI
# Method in brief: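 CHO-derived membrane protein, radioligand displacement, filter scintillation read at 4 h post-dose. Single-point 25 uM in duplicate, then concentration series for actives; DMSO as negative control.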
# [6] = target: Muscarinic acetylcholine receptor M2 (Homo sapiens) (UniProt P08172); experiment: NVS_GPCR_hM2: NovaScreen (NVS) G Protein-Coupled Receptor Assay for human Muscarinic, M2 Receptor (AID 2283273)
# Chain of Muscarinic acetylcholine receptor M2 (Homo sapiens) (P08172 whole entry, looked up): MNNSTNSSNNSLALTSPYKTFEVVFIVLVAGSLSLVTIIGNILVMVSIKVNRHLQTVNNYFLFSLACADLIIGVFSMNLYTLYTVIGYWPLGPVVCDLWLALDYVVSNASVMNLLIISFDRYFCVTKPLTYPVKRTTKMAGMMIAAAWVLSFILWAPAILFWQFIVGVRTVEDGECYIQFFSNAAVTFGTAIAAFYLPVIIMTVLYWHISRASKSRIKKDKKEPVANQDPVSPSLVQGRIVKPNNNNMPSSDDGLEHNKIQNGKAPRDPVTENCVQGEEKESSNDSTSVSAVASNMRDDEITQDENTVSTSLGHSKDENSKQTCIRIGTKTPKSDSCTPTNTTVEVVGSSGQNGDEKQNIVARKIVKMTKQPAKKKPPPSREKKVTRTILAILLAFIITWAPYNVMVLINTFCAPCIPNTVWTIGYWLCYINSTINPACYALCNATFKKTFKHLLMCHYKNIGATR
# Method in brief: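 Radioligand displacement on human M2 receptor membranes from CHO cells, 1 h incubation, filtration with scintillation counting. Primary screen in duplicate at 25 uM; actives retested in concentration series; loss of signal fitted versus DMSO.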
# [7] = target: Neuropeptide Y receptor type 2 (Homo sapiens) (UniProt P49146); experiment: NVS_GPCR_hNPY2: NovaScreen (NVS) G Protein-Coupled Receptor Assay for human Neuropeptide Receptor Y2 (NPY2) (AID 2283277)
# Chain of Neuropeptide Y receptor type 2 (Homo sapiens) (P49146 whole entry, looked up): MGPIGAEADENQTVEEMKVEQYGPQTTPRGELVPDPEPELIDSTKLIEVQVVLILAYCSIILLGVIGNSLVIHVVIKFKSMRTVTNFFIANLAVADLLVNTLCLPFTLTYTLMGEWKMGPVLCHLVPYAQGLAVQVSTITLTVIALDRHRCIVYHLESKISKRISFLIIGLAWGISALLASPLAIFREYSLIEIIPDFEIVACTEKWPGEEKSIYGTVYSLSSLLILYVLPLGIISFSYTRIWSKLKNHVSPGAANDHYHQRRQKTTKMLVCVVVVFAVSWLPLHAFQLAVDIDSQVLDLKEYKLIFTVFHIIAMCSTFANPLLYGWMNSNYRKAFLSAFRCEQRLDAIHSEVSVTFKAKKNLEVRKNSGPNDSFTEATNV
# Method in brief: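 Radioligand binding on membranes extracted from SK-N-MC cells, cell-free, read 1 h after dosing by filter-based scintillation counting. Loss of signal vs DMSO. Primary screen in duplicate at 25 uM; actives followed up in concentration-response up to 50 uM.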
# [8] = target: Muscarinic acetylcholine receptor M1 (Homo sapiens) (UniProt P11229); experiment: NVS_GPCR_hM1: NovaScreen (NVS) G Protein-Coupled Receptor Assay for human Muscarinic, M1 Receptor (AID 2283270)
# Chain of Muscarinic acetylcholine receptor M1 (Homo sapiens) (P11229 whole entry, looked up): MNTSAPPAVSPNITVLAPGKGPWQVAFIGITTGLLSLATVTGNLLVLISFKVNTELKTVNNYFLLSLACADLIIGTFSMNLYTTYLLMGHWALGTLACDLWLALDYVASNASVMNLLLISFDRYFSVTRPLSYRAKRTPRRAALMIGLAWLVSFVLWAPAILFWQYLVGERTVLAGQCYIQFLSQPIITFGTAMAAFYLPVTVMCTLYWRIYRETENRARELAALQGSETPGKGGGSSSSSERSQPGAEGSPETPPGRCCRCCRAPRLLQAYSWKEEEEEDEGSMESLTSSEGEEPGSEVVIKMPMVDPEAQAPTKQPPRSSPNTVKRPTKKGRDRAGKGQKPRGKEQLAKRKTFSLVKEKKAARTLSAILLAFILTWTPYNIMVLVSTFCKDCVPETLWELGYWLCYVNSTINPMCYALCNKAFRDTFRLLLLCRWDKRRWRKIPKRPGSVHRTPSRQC
# Method in brief: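 Cell-free radioligand displacement using membrane protein extracted from CHO cells, read by filter-based scintillation counting 1 h after dosing. Loss of bound signal fitted versus DMSO; primary screen single concentration 25 uM in duplicate, actives followed by concentration series.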
# [9] = target: human Leukotriene B4 Receptor 1 (LTB4-BLT1), LTB4R (gene 1241) (UniProt Q15722); experiment: NVS_GPCR_hLTB4_BLT1: NovaScreen (NVS) G Protein-Coupled Receptor Assay for human Leukotriene B4 Receptor 1 (LTB4-BLT1) (AID 2283271)
# Chain of human Leukotriene B4 Receptor 1 (LTB4-BLT1), LTB4R (gene 1241) (Q15722 whole entry, looked up): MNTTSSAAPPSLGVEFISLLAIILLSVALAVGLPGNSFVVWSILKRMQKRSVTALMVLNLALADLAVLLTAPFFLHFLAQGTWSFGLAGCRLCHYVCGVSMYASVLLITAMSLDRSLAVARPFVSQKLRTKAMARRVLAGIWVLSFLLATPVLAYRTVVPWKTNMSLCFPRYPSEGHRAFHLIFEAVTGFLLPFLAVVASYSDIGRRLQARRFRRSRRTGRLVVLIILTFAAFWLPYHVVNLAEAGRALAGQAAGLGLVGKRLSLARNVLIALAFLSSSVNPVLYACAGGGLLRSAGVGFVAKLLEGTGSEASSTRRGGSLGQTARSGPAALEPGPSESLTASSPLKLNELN
# Method in brief: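 Radioligand displacement binding on receptor extracted from human neutrophils, cell-free, 1 h after dosing; filter-based scintillation counting. Primary screen in duplicate at 25 uM, actives retested in concentration-response up to 50 uM; loss of signal versus DMSO.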
# [10] = target: human Neuropeptide Receptor Y1 (NPY1), NPY1R (gene 4886) (UniProt P25929); experiment: NVS_GPCR_hNPY1: NovaScreen (NVS) G Protein-Coupled Receptor Assay for human Neuropeptide Receptor Y1 (NPY1) (AID 2283276)
# Chain of human Neuropeptide Receptor Y1 (NPY1), NPY1R (gene 4886) (P25929 whole entry, looked up): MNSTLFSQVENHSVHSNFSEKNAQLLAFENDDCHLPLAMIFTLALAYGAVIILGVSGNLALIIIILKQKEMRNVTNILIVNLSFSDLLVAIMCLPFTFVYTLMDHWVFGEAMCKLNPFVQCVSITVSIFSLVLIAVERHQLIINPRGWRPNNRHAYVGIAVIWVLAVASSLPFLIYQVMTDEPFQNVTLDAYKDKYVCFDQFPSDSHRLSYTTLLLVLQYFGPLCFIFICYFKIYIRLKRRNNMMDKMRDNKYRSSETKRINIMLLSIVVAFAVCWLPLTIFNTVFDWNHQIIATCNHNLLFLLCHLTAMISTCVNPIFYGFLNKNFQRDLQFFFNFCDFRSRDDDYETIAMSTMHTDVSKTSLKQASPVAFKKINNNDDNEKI
# Method in brief: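 Cell-free radioligand binding using receptor extracted from SK-N-MC cells, 1 h incubation, filter-based scintillation counting. Primary screen single concentration 25 uM in duplicate; actives followed in concentration series. Loss of bound signal scored versus DMSO.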
smiles,measurement,setting,value
CN1CCC[C@H]1c1cccnc1,outcome,[1],inactive
same,outcome,[2],inactive
NC(=O)N(O)[C@@H]1C=C[C@H](Oc2cccc(Oc3ccc(F)cc3)c2)C1,AC50,[3],25 µM (active)
same,outcome,[4],inactive
same,AC50,[1],25 µM (active)
same,outcome,[2],inactive
same,outcome,[5],inactive
CCC(=C(c1ccc(O)cc1)c1ccc(OCCN(C)C)cc1)c1ccccc1,AC50,[3],1.71 µM (active)
same,outcome,[6],inactive
same,AC50,[2],2.52 µM (active)
CCCCC(CC)COC(=O)CCCCC(=O)OCC(CC)CCCC (configuration not stated),outcome,[7],inactive
CCN(CC)CCNc1ccc(CNC=O)c2sc3ccc(OC)cc3c(=O)c12,AC50,[3],7.31 µM (active)
same,AC50,[8],4.7 µM (active)
same,AC50,[4],8.94 µM (active)
same,AC50,[6],11.7 µM (active)
same,AC50,[1],8.13 µM (active)
same,AC50,[2],7.21 µM (active)
O=c1c(-c2ccc(O)cc2)coc2cc(O)ccc12,outcome,[9],inactive
Nc1cccc2c(N)cccc12,outcome,[5],inactive
CCCOc1sc(C(=O)N2CCC(c3cc(CN)ccc3F)CC2)c(C)c1Br,AC50,[3],3.56 µM (active)
same,AC50,[8],8.67 µM (active)
same,AC50,[4],11.3 µM (active)
same,AC50,[6],12.2 µM (active)
same,AC50,[1],11.1 µM (active)
same,AC50,[2],4.84 µM (active)
same,AC50,[10],13.5 µM (active)
same,AC50,[5],7.85 µM (active)
NC(=O)N1C(=O)C(C(=O)c2cc(Cl)cs2)c2cc(F)c(Cl)cc21 (configuration not stated),outcome,[3],inactive
CC(=O)NC1(c2cccc(F)c2)CCN(CC[C@@]2(c3ccc(Cl)c(Cl)c3)CN(c3ccccc3)C(=O)CO2)CC1,AC50,[3],14.8 µM (active)
same,AC50,[6],8.68 µM (active)
same,AC50,[1],13.9 µM (active)
same,AC50,[2],10.6 µM (active)
same,AC50,[5],0.00268 µM (active)
CCCCCCCC(=O)O,outcome,[8],inactive
same,outcome,[4],inactive
same,outcome,[6],inactive
same,AC50,[1],6.66 µM (active)
CCCCCCCCCCCCc1ccccc1S(=O)(=O)O,AC50,[3],6.99 µM (active)
same,AC50,[8],18.4 µM (active)
same,AC50,[4],41 µM (active)
same,AC50,[1],33.5 µM (active)
same,AC50,[2],17.2 µM (active)
same,AC50,[5],38 µM (active)
C#C[C@]1(O)CC[C@H]2[C@@H]3CCC4=CC(=O)CC[C@@H]4[C@H]3CC[C@@]21C,outcome,[5],inactive
Cc1cc(CCN2CCN(c3nsc4ccccc34)CC2)cc2c1NC(=O)CC2(C)C,AC50,[5],5.07 µM (active)
Oc1cc2ccccc2c2ccccc12,outcome,[5],inactive
O=C(OCCOCCOC(=O)c1ccccc1)c1ccccc1,outcome,[2],inactive
same,outcome,[5],inactive
Oc1cccc(O)c1,outcome,[10],inactive
Cc1oc(-c2ccccc2)nc1CCOc1ccc(C[C@H](Nc2ccccc2C(=O)c2ccccc2)C(=O)O)cc1,AC50,[3],12.1 µM (active)
same,outcome,[8],inactive
same,outcome,[2],inactive
same,outcome,[5],inactive
CCCCCCCCCCCCCC[N+](C)(C)C,AC50,[3],4.57 µM (active)
same,AC50,[6],1.07 µM (active)
same,AC50,[5],4.81 µM (active)
CN1CCN(c2ccccc2/C=C2\SCCN(c3ccc(Cl)c(Cl)c3)C2=O)CC1,AC50,[5],6.97 µM (active)
